Inconclusive results are not listed. Unless noted, calls follow the shape of the dose curve; as a rule, active = well fitted curve in either direction with a large enough effect (not every such curve was filed as active); inconclusive = small, poorly fitted or top-dose-only effect, or another doubt; inactive = flat fitted curve, though single readings scatter.
What was measured:
[1] = AP1 Signaling Pathway (AID 357); details: ME-180 AP-1-bla reporter, EGF-induced, beta-lactamase ratio, 5 h; at 17.2 µM (top of the series) unless noted; also: % is scaled to controls: 0 for no effect and ±100 for the full control effect
Method in brief: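 ME-180 cells with beta-lactamase reporter under AP-1 response element, stimulated with EC50 EGF; compounds tested in titration series, 5 h at 37 °C. CCF4 substrate added 2.5 h at room temperature; 460/530 nm emission ratio gave %activity and AC50.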

[2] = Stat Signaling Pathway (AID 446); details: ME-180 (cervical carcinoma) SIE beta-lactamase reporter, IL-6 stimulated, 5 h; at 17.2 µM (top of the series) unless noted;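 also: ME-180 cervical cancer cells given 40 pM IL-6 alongside compound; SIE-controlled beta-lactamase reporter measured as 460/530 nm FRET emission ratio; % is scaled to controls: 0 for no effect and ±100 for the full control effect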
Method in brief: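 Overnight-plated ME-180 cells bearing a STAT Inducible Element beta-lactamase reporter; 5 h co-exposure to compound and 40 pM IL-6; values normalized to 300 pM IL-6 and 125 nM JAK inhibitor controls.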

[3] = biological target: Glucocorticoid receptor (Homo sapiens) (UniProt P04150); test: GR-GFP Redistribution (AID 450;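 active = compounds whose dose series gives a full or clear partial fitted curve of increased nuclear translocation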; also: potency is read from the fitted curve at half-maximal effect)
Glucocorticoid receptor (Homo sapiens), sequence (P04150 whole entry, looked up): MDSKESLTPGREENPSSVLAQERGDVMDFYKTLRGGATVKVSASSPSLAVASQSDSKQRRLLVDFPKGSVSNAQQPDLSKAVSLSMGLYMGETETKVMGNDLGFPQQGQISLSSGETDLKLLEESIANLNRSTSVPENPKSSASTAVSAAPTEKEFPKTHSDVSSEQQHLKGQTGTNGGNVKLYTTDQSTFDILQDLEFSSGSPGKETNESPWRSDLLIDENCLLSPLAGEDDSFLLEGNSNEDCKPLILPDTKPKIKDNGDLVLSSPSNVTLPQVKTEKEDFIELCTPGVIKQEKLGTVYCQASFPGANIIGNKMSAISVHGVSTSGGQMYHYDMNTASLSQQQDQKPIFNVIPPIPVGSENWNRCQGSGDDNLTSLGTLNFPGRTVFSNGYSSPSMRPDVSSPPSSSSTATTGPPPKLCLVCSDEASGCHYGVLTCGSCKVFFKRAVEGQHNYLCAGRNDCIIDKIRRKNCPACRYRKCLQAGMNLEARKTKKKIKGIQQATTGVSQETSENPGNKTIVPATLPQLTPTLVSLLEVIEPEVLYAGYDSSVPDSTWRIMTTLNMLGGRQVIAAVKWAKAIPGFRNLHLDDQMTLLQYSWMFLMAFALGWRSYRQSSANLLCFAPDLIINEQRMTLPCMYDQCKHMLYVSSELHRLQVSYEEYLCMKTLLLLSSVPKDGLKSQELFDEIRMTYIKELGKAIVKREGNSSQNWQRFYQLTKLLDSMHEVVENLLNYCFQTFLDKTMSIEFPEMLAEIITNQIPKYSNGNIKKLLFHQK

CCCCCNc1nc(N2CCCC2)c2c(c1C#N)CCN(C)C2
inactive: activity change, negative = inhibition [1] 3.36% | activity, negative = inhibition [2] -7.71% | Potency [3] > 20.6 µM

CCCOc1ccc(Cc2nn[nH]n2)cc1
inactive: activity change, negative = inhibition [1] 6.52% | activity, negative = inhibition [2] 2.28% | Potency [3] > 20.6 µM

Cc1c(N=Cc2c(O)n(C3CCCCC3)c(=O)[nH]c2=O)c(=O)n(-c2ccccc2)n1C
inactive: activity change, negative = inhibition [1] -6.37% | activity, negative = inhibition [2] -1.79% | Potency [3] > 20.6 µM

CCOc1ccc(C2=Nn3c(nnc3-c3ccccn3)SC2)cc1
inactive: activity change, negative = inhibition [1] -11.7% | activity, negative = inhibition [2] 3.43% | Potency [3] > 20.6 µM

CCC(NC(C)C)C(O)c1ccc(O)c2[nH]c(=O)ccc12 (stereo not given)
inactive: activity change, negative = inhibition [1] -12.1% | activity, negative = inhibition [2] 11.4% | Potency [3] > 20.6 µM
